The values that follow come from PubChem BioAssay (Tox21).

Values joined by “and” are separate entries in the source; they are usually repeats but may differ in a detail not shown here. Equal values may be shown once. Results filed as inconclusive are left out. Active and inactive are the calls of the source. The call rests on the fitted dose curve; in most records, active means well fitted curve in the direction sought with a large enough effect in the repeat runs; inconclusive means weak or mixed curves; inactive means no such curve, though single readings can be large; an effect the other way counts as inactive or inconclusive.

Test [1] can be described thus: Caspase-3/7 induction in CHO-K1 cells by small molecules, qHTS cell viability counter screen (AID 1346979). Further: nearly all actives have a fitted effect of over 35% in size. Further: potency means the concentration at half of the fitted maximal effect. In outline: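 Seeding: 1,500 CHO-K1 cells/well. Rest: 5hr, 37C. Treatment: compounds in DMSO, 16hr. Read: CellTiter-Fluor, 1hr, fluorescence.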
A general note: Quantitative high-throughput screening tests each substance at several concentrations.

Test [2] is described as follows: Caspase-3/7 induction in CHO-K1 cells by small molecules, qHTS assay (AID 1346980). Further: nearly all actives have a fitted effect of over 15% in size. In outline:
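Wild-type cells were seeded at 1,500 per well and settled 5 hr at 37 C, 5% CO2, then exposed to DMSO-dissolved compounds for 17 hr. Caspase-Glo 3/7 reagent was added, and luminescence was read after 30min at room temperature.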

Test [3] addresses Cytochrome P450 2D6 (Homo sapiens) (UniProt P10635). Put plainly: Cytochrome P450 Family 2 Subfamily D Member 6 (CYP2D6) small molecule antagonists: luciferase reporter qHTS assay (AID 1671196). Further: nearly all actives have a fitted effect of over 50% in size. Further: potency means the concentration at half of the fitted maximal effect. An outline of the steps:
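Each well received CYP2D6 with its proluciferin substrate and chemical, sat 10 min, then got NADPH regeneration solution for 1 h at room temperature. Luminescence in RLU served as the activity measure.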
A general note: A reporter such as luciferase makes a cellular process visible.

Test [4] concerns the target Cytochrome P450 2C19 (Homo sapiens) (UniProt P33261). Briefly: Cytochrome P450 Family 2 Subfamily C Member 19 (CYP2C19) small molecule antagonists: luciferase reporter qHTS assay (AID 1671197). Further: nearly all actives have a fitted effect of over 65% in size. Further: potency means the concentration at half of the fitted maximal effect. An outline of the steps: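 Compounds were tested on CYP2C19 activity via proluciferin conversion to luciferin. The 37C, 1 h reaction followed NADPH addition; detection reagent stopped it.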

Test [5] has as its target Cytochrome P450 2C9 (Homo sapiens) (UniProt P11712). Briefly: Cytochrome P450 Family 2 Subfamily C Member 9 (CYP2C9) small molecule antagonists: luciferase reporter qHTS assay (AID 1671198). Further: nearly all actives have a fitted effect of over 50% in size. Further: potency means the concentration at half of the fitted maximal effect. An outline of the steps: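 CYP2C9 activity was measured with a P450-Glo proluciferin substrate. Enzyme–substrate mix was held with compound for 10 min at room temperature, then NADPH regeneration solution was added for 1 h at 37C. Luciferin product was read as luminescence.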

Test [6] deals with Cytochrome P450 1A2 (Homo sapiens) (UniProt P05177). Put plainly: Cytochrome P450 Family 1 Subfamily A Member 2 (CYP1A2) small molecule antagonists: luciferase reporter qHTS assay (AID 1671199). Further: nearly all actives have a fitted effect of over 50% in size. Further: potency means the concentration at half of the fitted maximal effect. In outline:
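Enzymatic CYP1A2 assay, human, luminescent: 10 min compound–enzyme–substrate preincubation, 1 h NADPH-dependent turnover, 20 min detection step, room temperature throughout. Reduced light indicates lower CYP1A2 activity.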

In test [7] the target is Voltage-gated inwardly rectifying potassium channel KCNH2 (Homo sapiens) (UniProt Q12809). Put plainly: Human Ether-a-go-go-Related Gene (hERG) channel small molecule antagonists: fluorescence cell-based qHTS assay (AID 1671200). Further: nearly all actives have a fitted effect of over 50% in size. Further: potency means the concentration at half of the fitted maximal effect. An outline of the steps: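 First, 1000 cells per well are seeded and cultured overnight at 37 C. Next, FluxOR II dye is loaded for 1 h at room temperature, protected from light. After 10 more minutes, stimulus is added and fluorescence is read.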
Chain of Voltage-gated inwardly rectifying potassium channel KCNH2 (Homo sapiens) (Q12809 whole entry, looked up): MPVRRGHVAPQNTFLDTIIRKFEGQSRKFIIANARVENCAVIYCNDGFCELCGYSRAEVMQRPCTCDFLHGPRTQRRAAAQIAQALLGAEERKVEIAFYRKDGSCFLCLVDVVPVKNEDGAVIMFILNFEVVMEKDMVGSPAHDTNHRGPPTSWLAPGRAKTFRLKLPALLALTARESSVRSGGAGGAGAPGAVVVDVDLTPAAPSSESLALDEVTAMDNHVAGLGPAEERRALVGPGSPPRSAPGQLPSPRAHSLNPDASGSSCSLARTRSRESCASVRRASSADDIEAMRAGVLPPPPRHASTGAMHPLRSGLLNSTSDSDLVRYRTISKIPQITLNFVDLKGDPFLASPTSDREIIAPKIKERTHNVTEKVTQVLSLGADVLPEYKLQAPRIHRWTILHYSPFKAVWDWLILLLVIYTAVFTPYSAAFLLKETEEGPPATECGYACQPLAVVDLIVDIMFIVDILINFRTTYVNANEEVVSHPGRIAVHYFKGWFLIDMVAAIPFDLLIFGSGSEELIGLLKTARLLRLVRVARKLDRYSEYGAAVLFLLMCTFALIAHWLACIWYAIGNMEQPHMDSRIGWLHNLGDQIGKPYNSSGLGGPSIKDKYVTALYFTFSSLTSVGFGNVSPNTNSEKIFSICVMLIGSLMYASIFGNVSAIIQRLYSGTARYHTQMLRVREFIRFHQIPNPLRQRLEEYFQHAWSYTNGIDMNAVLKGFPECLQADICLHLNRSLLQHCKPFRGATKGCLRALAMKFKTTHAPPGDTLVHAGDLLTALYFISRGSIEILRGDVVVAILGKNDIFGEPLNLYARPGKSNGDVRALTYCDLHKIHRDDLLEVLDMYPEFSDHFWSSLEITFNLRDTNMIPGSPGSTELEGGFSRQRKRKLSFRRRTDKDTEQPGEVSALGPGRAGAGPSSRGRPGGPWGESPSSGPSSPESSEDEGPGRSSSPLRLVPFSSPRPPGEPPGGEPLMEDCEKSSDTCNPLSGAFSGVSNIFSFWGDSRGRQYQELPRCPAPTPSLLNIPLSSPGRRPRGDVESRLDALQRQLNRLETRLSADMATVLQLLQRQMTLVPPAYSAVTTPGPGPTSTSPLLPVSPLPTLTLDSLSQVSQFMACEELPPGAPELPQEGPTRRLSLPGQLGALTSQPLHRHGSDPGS

In test [8] the target is Nuclear receptor subfamily 1 group I member 2 (Homo sapiens) (UniProt O75469). Briefly: Human pregnane X receptor (PXR) small molecule agonists, qHTS assay (AID 1346982). Further: nearly all actives have a fitted effect of over 35% in size. Further: potency means the concentration at half of the fitted maximal effect. In outline:
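Compound-induced hPXR transactivation of a CYP3A4 luciferase reporter was scored in HepG2 PXR-Luc cells over 24 hr at 37 C, 5% CO2, by luminescence.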

For test [9], the target named is Cytochrome P450 3A4 (Homo sapiens) (UniProt P08684). Put plainly: Cytochrome P450 Family 3 Subfamily A Member 4 (CYP3A4) small molecule antagonists: luciferase reporter qHTS assay (AID 1671201). Further: nearly all actives have a fitted effect of over 50% in size. Further: potency means the concentration at half of the fitted maximal effect. In outline:
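Enzyme and proluciferin substrate are mixed with test chemicals for 10 min, then NADPH regeneration system drives turnover for 1 h at room temperature. A detection reagent halts the reaction; luminescence after 20 min gives relative activity.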

The target in test [10] is Nuclear receptor subfamily 1 group I member 2 (Homo sapiens) (UniProt O75469). Briefly: CYP3A4 induction through human pregnane X receptor (PXR) by small molecules, qHTS assay (AID 1346984). Further: nearly all actives have a fitted effect of over 40% in size. In outline:
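Readings come from a luciferase reporter: DPX-2 cells, which are HepG2 cotransfected with PXR and a CYP3A4-promoter construct, were exposed to test compounds for 24 h at 37C before One-Glo detection.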

For test [11] the target is unchanged. Put plainly: Human pregnane X receptor (PXR) activation by small molecules, qHTS assay (AID 1346985). Further: nearly all actives have a fitted effect of over 40% in size. An outline of the steps:
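DPX-2 cells (HepG2 co-transfected with a PXR response element and a CYP3A4-promoter luciferase construct) were seeded at 2,000 per well, rested 5 hr at 37C, then exposed to DMSO-dissolved compounds for 24 hr. Activation was read as luciferase luminescence.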

A short description of test [12]: Caspase-3/7 induction in HepG2 cells by small molecules, qHTS cell viability counter screen (AID 1346981). Further: potency means the concentration at half of the fitted maximal effect; nearly all actives have a fitted effect of over 30% in size. An outline of the steps:
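Viability determined by CellTiter-Fluor fluorescence in HepG2 wells also used for the luminescent Caspase-Glo 3/7 read. Compounds were present for 16 hr at 37 C, 5% CO2 before reagent addition.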

Chain of Cytochrome P450 2D6 (Homo sapiens) (P10635 whole entry, looked up): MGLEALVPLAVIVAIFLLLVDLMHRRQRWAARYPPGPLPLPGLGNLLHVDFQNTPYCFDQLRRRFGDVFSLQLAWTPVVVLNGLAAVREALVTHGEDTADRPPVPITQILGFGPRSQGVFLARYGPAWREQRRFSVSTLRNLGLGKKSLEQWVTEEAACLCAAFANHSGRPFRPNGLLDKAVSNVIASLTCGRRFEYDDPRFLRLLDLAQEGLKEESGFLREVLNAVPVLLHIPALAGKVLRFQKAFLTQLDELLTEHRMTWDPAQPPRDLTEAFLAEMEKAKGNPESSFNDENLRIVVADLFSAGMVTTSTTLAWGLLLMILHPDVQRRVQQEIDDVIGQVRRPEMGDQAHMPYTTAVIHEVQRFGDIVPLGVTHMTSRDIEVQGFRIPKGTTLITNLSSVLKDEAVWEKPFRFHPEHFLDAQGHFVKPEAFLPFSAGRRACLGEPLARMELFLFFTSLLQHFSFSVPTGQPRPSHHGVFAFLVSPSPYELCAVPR
Chain of Cytochrome P450 1A2 (Homo sapiens) (P05177 whole entry, looked up): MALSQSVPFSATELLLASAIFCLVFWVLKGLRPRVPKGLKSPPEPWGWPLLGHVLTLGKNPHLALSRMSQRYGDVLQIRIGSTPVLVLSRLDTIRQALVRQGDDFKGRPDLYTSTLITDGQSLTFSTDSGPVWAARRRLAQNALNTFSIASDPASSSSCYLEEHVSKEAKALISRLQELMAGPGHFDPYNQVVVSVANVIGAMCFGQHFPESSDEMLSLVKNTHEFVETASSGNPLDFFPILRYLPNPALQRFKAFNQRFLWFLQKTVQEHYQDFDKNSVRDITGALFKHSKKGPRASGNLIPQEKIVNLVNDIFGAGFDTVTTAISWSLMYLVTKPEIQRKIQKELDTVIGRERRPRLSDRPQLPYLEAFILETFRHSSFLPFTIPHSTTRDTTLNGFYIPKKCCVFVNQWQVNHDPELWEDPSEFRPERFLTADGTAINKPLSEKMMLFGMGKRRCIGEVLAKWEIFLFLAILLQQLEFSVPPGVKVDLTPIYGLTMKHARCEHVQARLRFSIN
Chain of Cytochrome P450 2C9 (Homo sapiens) (P11712 whole entry, looked up): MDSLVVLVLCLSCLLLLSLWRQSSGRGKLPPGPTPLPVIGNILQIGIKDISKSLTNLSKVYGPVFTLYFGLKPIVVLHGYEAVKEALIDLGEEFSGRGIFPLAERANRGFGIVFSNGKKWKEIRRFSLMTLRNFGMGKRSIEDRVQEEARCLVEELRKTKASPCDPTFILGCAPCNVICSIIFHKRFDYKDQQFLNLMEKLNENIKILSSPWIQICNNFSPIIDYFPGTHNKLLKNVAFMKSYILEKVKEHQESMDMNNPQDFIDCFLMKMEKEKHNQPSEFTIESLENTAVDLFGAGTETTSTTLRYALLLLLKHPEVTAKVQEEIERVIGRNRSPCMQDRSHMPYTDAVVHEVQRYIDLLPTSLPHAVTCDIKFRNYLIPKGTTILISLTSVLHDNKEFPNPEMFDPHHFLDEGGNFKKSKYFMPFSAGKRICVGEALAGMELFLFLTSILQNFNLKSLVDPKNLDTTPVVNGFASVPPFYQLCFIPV
Chain of Cytochrome P450 3A4 (Homo sapiens) (P08684 whole entry, looked up): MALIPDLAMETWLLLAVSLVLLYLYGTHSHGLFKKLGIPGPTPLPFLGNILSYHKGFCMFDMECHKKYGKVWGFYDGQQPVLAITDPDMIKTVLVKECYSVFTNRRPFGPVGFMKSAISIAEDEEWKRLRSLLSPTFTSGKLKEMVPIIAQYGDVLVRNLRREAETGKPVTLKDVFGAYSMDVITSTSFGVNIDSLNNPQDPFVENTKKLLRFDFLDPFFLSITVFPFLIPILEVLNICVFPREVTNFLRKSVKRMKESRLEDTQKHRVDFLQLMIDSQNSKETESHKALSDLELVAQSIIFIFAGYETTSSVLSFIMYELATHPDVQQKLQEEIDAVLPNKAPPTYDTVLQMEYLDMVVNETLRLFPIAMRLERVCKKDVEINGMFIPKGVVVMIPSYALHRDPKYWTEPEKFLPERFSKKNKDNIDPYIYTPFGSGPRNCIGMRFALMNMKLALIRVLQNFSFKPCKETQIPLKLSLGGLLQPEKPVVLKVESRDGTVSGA
Chain of Nuclear receptor subfamily 1 group I member 2 (Homo sapiens) (O75469 whole entry, looked up): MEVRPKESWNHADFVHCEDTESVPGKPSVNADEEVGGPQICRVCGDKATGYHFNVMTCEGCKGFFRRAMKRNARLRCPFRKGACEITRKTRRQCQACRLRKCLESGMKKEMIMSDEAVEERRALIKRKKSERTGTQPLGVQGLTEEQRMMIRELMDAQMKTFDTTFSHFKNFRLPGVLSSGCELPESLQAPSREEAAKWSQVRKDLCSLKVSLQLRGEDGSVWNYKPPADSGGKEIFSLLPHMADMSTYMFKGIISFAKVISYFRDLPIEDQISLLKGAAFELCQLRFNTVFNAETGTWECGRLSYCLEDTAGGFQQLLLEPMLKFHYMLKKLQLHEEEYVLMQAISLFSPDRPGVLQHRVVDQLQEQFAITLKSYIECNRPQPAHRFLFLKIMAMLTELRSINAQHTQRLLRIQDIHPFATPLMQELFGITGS
Chain of Cytochrome P450 2C19 (Homo sapiens) (P33261 whole entry, looked up): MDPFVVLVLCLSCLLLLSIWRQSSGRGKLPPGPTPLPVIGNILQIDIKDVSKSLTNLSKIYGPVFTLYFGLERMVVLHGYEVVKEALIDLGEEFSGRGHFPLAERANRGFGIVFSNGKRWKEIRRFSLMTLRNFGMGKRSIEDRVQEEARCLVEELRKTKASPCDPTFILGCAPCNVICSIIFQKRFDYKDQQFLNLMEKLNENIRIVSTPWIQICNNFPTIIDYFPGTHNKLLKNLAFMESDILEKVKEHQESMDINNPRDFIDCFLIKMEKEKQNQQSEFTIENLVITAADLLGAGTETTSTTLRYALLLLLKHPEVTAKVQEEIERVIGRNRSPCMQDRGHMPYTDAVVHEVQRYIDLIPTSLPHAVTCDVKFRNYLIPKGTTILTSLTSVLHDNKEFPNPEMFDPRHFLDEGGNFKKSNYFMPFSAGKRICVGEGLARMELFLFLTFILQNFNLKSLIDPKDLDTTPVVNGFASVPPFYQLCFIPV

As for `CCCCCCOc1ccc(O)cc1`, the Potency in [1] was 61.1 µM (active); in [3], 79.6 µM (active); in test [4], 20 µM (active); in test [5] it was 39.9 µM (active); in test [6] it was 39.9 µM (active). For the same molecule, the Potency result in [2] and in test [7] was “inactive” throughout.

Turning to `CCCCC(CC)COC(=O)c1ccc(O)cc1` (centres undefined), the Potency is 54.3 µM (active) and 61.1 µM (active) in test [1]; 24.2 µM (active) and 68.6 µM (active) in test [8]; 79.4 µM (active) and 22.4 µM (active) in test [3]; 11.2 µM (active) and 17.8 µM (active) in [4]; 31.6 µM (active) and 35.6 µM (active) in test [5]; 31.6 µM (active) and 35.6 µM (active) in test [6]. Moreover, the Potency in test [9] is 70.7 µM (active). Also, the Potency entry in test [2] is “inactive”.

As for `CCc1cccc(CC)c1NC(=O)C(=O)O`, the Potency result in test [1], in [2], in test [3], in [4], in test [5] and in test [7] was “inactive” in each case. In addition, the Potency entry in [9] is “inactive”.

For `c1ccc(Sc2ccccc2)cc1`, the Potency result in test [1], in test [2], in [8], in test [3], in test [5] and in test [9] was “inactive” in each case. The Potency in test [4] was 7.1 µM (active); in test [6], 31.7 µM (active).

With `NC1(c2ccc(-c3nc4ccn5c(=O)[nH]nc5c4cc3-c3ccccc3)cc2)CCC1`, the Potency in [1] was 26.6 µM (active). Also, the Potency result in [2], in [3], in test [4], in test [5], in [6] and in test [9] was “inactive” in each case.

In the case of `O=C(Nc1ccc(Cl)c(Cl)c1)c1cc(Cl)cc(Cl)c1O`, the Potency in test [1] is 7.7 µM (active); in test [8], 10.9 µM (active); in test [5], 11.2 µM (active); in test [6] it was 20 µM (active); in test [9], 17.8 µM (active). In addition, the Potency entry in [2] and in [7] was “inactive” in each case.

On to `CCNc1nc(NC(C)CC)nc(OC)n1` (centres undefined), for which the Potency result in test [1], in test [2], in [3], in test [5], in [7] and in [9] was “inactive” each time. Further, the Potency in test [8] was 24.3 µM (active); in test [4], 7.96 µM (active); in [6], 25.2 µM (active).

Consider `OCCN1CN(CCO)CN(CCO)C1`, for which the Potency entry in test [1], in [2], in test [8], in test [5], in test [6] and in test [7] was “inactive” each time. Further, the Potency result in test [9] was “inactive”.

For the molecule `O=C(O)c1cccc(Cl)n1`, the Potency entry in test [1], in test [2], in [8], in [4], in test [5] and in test [6] was “inactive” each time. For the same molecule, the Potency result in [7] and in [9] was “inactive” in each case.

Consider `O=C(NO)c1ccccc1`, for which the Potency in test [1] was 65.3 µM (active); in [8], 29.2 µM (active); in [3], 60.2 µM (active). Besides, the Potency result in test [2] and in [7] was “inactive” throughout.

In the case of `CCCCCCCC(=O)OCC`, the Potency entry in test [1], in test [2], in test [8], in [3], in test [4] and in [5] was “inactive” throughout. Besides, the Potency result in test [6], in [7] and in [9] was “inactive” throughout.

As for `Clc1ccc(C(Cn2ccnc2)OCc2ccsc2Cl)c(Cl)c1` (centres undefined), the Potency was 21.1 µM (active) in test [1]; 3.47 µM (active) in test [3]; 0.347 µM (active) in test [4]; 0.309 µM (active) in [5]; 4.56 µM (active) in [6]; 9.52 µM (active) in test [7]. For the same molecule, the Potency result in test [2] was “inactive”.

Regarding `COc1ccc2sc(C(=O)Nc3nnn[nH]3)c(OC(C)C)c2c1`, the Potency in test [1] is 38.4 µM (active); in test [5], 22.4 µM (active). The Potency result in [2], in test [3], in [4], in test [6] and in [7] was “inactive” throughout.

On to `C[C@]12CC[C@H]3C(=CCc4cc(O)ccc43)[C@@H]1CCC2=O`, for which the Potency is 61.1 µM (active) in test [1]; 27.3 µM (active) in [8]; 31.7 µM (active) in [4]; 35.6 µM (active) in [5]; 35.6 µM (active) in [6]; 20 µM (active) in test [9]. Besides, the Potency result in [2], in test [3] and in [7] was “inactive” in each case.

With `O=C1Nc2ccc(Cl)cc2[C@@](C#CC2CC2)(C(F)(F)F)O1`, the Potency in [1] was 21.1 µM (active); in test [4] it was 11 µM (active); in test [5], 15.5 µM (active); in [6], 17.4 µM (active). Besides, the Potency result in test [2], in test [3] and in test [7] was “inactive” each time.

With `O=C1OC(OC(=O)c2cccnc2Nc2cccc(C(F)(F)F)c2)c2ccccc21` (centres undefined), the Potency entry in test [1], in [2], in [10], in test [11] and in test [3] was “inactive” each time. Further, the Potency in test [5] is 6.17 µM (active); in test [6], 9.77 µM (active).

In the case of `CCC1CCCCC1`, the Potency entry in test [1], in [2], in test [8], in test [3], in test [4] and in [5] was “inactive” in each case. In addition, the Potency entry in [6], in [7] and in test [9] was “inactive” in each case.

Regarding `Cc1cc2c(C(C)C)c(O)c(O)c(C=O)c2c(O)c1-c1c(C)cc2c(C(C)C)c(O)c(O)c(C=O)c2c1O`, the values for the Potency in test [1], in [12] and in test [5] were 13.3 µM (active), 26.6 µM (active) and 34.7 µM (active), respectively. The Potency entry in test [8], in [3], in test [6], in test [7] and in test [9] was “inactive” each time.

Turning to `CCCCCCCCCCCCN(CCO)CCO`, the Potency in test [1] was 43.1 µM (active); in [12], 68.3 µM (active); in test [8], 15.3 µM (active); in [3], 11.2 µM (active); in test [4] it was 25.1 µM (active); in test [5], 63 µM (active). Also, the Potency in [6] was 11.2 µM (active); in test [7], 7.73 µM (active).
